A short description of this experiment: NCI Yeast Anticancer Drug Screen. Data for the mlh1 rad18 strain (AID 175). The following applies: S. cerevisiae mlh1 rad18 strain growth inhibition, stronger effect = higher value. The method, then: Growth inhibition of yeast strains with defined genetic alterations is measured as a screen for potential anti-cancer activity. Selected strains with alterations in DNA damage repair or cell cycle control were exposed to compounds and growth inhibition was measured relative to vehicle treated controls. The strain used in this assay is mlh1 rad18

[1] abbreviates: at 5.0 µM (retest, dose inferred, filed as 0.5).
Where [2] appears, read: at 50.0 µM (retest, dose inferred, filed as 5.0).

Structures are written as SMILES. Values joined by “and” are separate entries in the source; they are usually repeats but may differ in a detail not shown here. Equal entries are not always repeated. This is part of a sample that, as a whole, favours compounds with a hit. Of some 79,000 tested, about 15% had one in any assay. Values without a mark were called inactive. Active and inactive are the calls of the source. Rule as the data show it: active = growth inhibition above about 70%; inactive = the rest.

In the case of `CCCCCCCCCCCCCCCCCCOCC(O)CO` (configuration not stated), the growth inhibition is, setting by setting: under setting [1], -3%; under setting [2], -13%; (at 50.0 µM) 57%.
The matching figures for `Fc1cccc(NC(=S)SCc2ccc(Cl)c(Cl)c2)c1`: 4%, 96% (active) and 99% (active).
The matching figures for `COc1ccc(Cc2ccc(O)cc2)cc1`: 27%, 54% and 28.8%.
As for `C[N+]1(Cc2ccc(Cl)c(Cl)c2)CCCC1C1CCCN(Cc2ccc(Cl)c(Cl)c2)C1` (configuration not stated), the growth inhibition under setting [1] was -2%; the growth inhibition under setting [2] is 76% (active); the growth inhibition (at 50.0 µM) was 29.1% and 48.3%.
Consider `CC(=O)Nc1ccc(S(=O)(=O)N(CCO)CCO)cc1`, for which the growth inhibition by setting is: under setting [1], -20%; under setting [2], -9%; (at 50.0 µM) 91.2% (active).
For the molecule `CCCCCC(C)c1ccc(O)c(C)c1` (configuration not stated), the growth inhibition is 45% under setting [1], 99% (active) under setting [2] and 72.5% (active) (at 50.0 µM).
The matching figures for `O=C(COc1ccc(Cl)cc1Cl)Nc1cccc(C(F)(F)F)c1`: 1%, 10% and -0.4%.
The matching figures for `CCCC(C)NCCOC(=O)C(c1ccccc1)C1CCCCC1` (configuration not stated): 1%, 61% and 73.2% (active).
On to `CCC[CH2][Sn]1([CH2]CCC)[O]N=C(c2ccccc2)C(c2ccccc2)[O]1` (configuration not stated), for which the growth inhibition under setting [1] was 12%, the growth inhibition under setting [2] was 12% and the growth inhibition (at 50.0 µM) was 79.9% (active).
With `CC1=CC(=Nc2ccc(N(C)C)cc2)C=CC1=O`, the growth inhibition runs as follows: under setting [1], -3%; under setting [2], 9%; (at 50.0 µM) 16.4% and 66.2%.
For `N#CNC1=NCOCN1`, the growth inhibition by setting is: under setting [1], 12%; under setting [2], 9%; (at 50.0 µM) 64.4% and 18.4%.
With `Oc1ccc(Cc2ccccc2)cc1`, the growth inhibition is 2% under setting [1], 11% under setting [2] and 72.2% (active) (at 50.0 µM).
The matching figures for `O=C(NN1CCOC1=O)OCCCl`: -1%, 1% and 73.5% (active).
Consider `Cn1c2ccccc2c(=O)c2ccccc21`, for which the growth inhibition runs as follows: under setting [1], -1%; under setting [2], 20%; (at 50.0 µM) -28.4% and 31.8%.

The values are drawn from PubChem BioAssay (NCI).
